Data reported in PubChem BioAssay AID435019 (Southern Research Specialized Biocontainment Screening …, 2010).
Out of some 2,300 compounds screened, about 1,200 (52%) were called active. The set was probably picked from earlier hits. Some of the results follow. Measured potencies and affinities stand elsewhere. Unmarked numbers belong to inactive results. How the calls were made is not given here.

Experiment: mammalian cell cytotoxicity, dose response, cytotoxicity control for M. tuberculosis inhibitor project (AID 435019);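 further: 0% = background wells and 100% = vehicle-treated cells; lower values mean fewer viable cells so more cytotoxicity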
Details: cytotoxicity counter-screen; series mostly up to 40 µM; viability: at the top concentration

Structure (SMILES) | viability
Nn1c(SCc2ccccc2)nc2ccccc21 | 91.9%
COC(=O)CCc1nc2c(C#N)c(-c3ccc(Cl)cc3)ccn2n1 | 99.9%
CC(C)(C)c1ccc(OCCCC(=O)NC2=NCCS2)cc1 | 84.5%
CCOC(=O)c1sc2nc(C)nc(SC(C)C(=O)N(C)c3ccccc3)c2c1C (stereo unspecified) | 83.9%
O=C(CCCC(=O)OCC(=O)c1cccs1)Nc1ccc(Oc2ccccc2)cc1 | 99.9%
CCc1cc2c(=O)n(C(C)C(=O)OC3CCCCC3)cnc2s1 (stereo unspecified) | 94%
COc1ccc(N(CC(=O)Nc2ccccc2C(N)=O)S(=O)(=O)c2ccc(C)c([N+](=O)[O-])c2)cc1 | 82.1%
Cc1ccc(S(=O)(=O)NNC(=O)c2cc([N+](=O)[O-])c(C)c([N+](=O)[O-])c2)cc1 | 94%
CCc1cccc2c(=O)c(C(=O)N3CCOCC3)c[nH]c12 | 98.5%
COc1ccc(N=Cc2ccc(CNS(=O)(=O)c3ccc(Cl)cc3)o2)cc1 | 95.1%
CN(C)c1ccc(CNC2C3CC4CC(C3)CC2C4)cc1 (stereo unspecified) | 82.2%
CCCCCCCCCCNC(=O)C(=O)Nc1ccccn1 | 98.7%
CCOc1ccccc1NC(=O)C12CC3CC(C1)CC(c1ccc(C)cc1)(C3)C2 | 90.9%
C[C@H](O)[C@H](O)[C@H]1CNc2nc(N)[nH]c(=O)c2N1 | 92.3%
Cc1cc(C)cc(NC(=O)CCc2ccc(C)o2)c1 | 99.8%
Cc1cc(C(=O)COC(=O)C2=COCCO2)c(C)n1-c1cccc(F)c1 | 88%
O=C(NC1CCCCC1)C1CC(=O)N(c2cccc([N+](=O)[O-])c2)C1 (stereo unspecified) | 97%
CC(=O)OC1=Cc2c(ccc3ccc(=O)oc23)OC1(C)C | 92.1%
COc1ccc(NCc2nnc(SCC(=O)c3ccc(OC)cc3)o2)cc1 | 91.7%
COc1ccc(/C(O)=C/Sc2nnc(Cc3ccccc3)o2)cc1 | 102%
Nc1ccc2c(c1)nnn2-c1ccccc1 | 92.9%
COc1cc(/C=C(\C#N)c2nc3c(s2)CC(C)CC3)ccc1O (stereo unspecified) | 82.1%
CCC[C@@H]1C[C@@H](C(=O)NC(C(C)Cl)[C@H]2O[C@H](SC)[C@H](O)[C@@H](O)[C@H]2O)N(C)C1 (stereo partly specified) | 101%

Structure (SMILES) | viability
Nc1ccc(Oc2ccc3c(c2)OCO3)cc1 | 91.1%
O=C1NN(c2ccc(Br)cc2)C(=O)/C1=C\c1ccc(O)cc1O | 94.3%
C=CCOc1ccc(C2=NOC(C(=O)Nc3ccc4c(c3)OCCO4)C2)cc1 (stereo unspecified) | 102%
COc1ccccc1NC(=O)CN1CCN(CC(=O)Nc2ccc3c(c2)OCO3)CC1 | 91.8%
Nc1ncc2[nH]cnc2n1 | 96.1%
C[C@]12C=CC(=O)C=C1CC[C@@H]1C2=CC[C@]2(C)[C@@H](C(=O)CN3CCN(c4cc(N5CCCC5)nc(N5CCCC5)n4)CC3)CC[C@@H]12 | 86.1%
COc1ccc(/C=N/Nc2nncn2N)cc1Br | 100%
CCOC(=O)CSc1snnc1-c1ccccc1 | 95.3%
CCc1ccc(CCOc2ccc(CC3SC(=O)NC3=O)cc2)nc1 (stereo unspecified) | 97.5%
Cc1cc(C)n(C(=O)c2ccc([N+](=O)[O-])cc2[N+](=O)[O-])n1 | 93.6%
Cc1ccc(NC(=O)c2ccc(CSc3nnc(C)s3)cc2)c(C)c1 | 90.1%
COC(=O)c1cc(NC(=O)c2c(F)c(F)c(F)c(F)c2F)cc(C(=O)OC)c1 | 80.9%
C=CC[n+]1ccn(-c2nc3ccccc3nc2[N-]S(=O)(=O)c2cccs2)c1 | 101%
C/C(CC(=O)Nc1ccc2c(c1)OCCO2)=N\NC(=O)c1ccccc1F | 84.3%
N#CC(C(=O)NCc1ccco1)c1nc2ccccc2nc1N1CCOCC1 (stereo unspecified) | 85.7%
CCOC(=O)C1CCN(c2nc3cc(OC)ccc3cc2C#N)CC1 | 94%
O=C(/C=C\c1cccs1)N1CCN(Cc2ccc3c(c2)OCO3)CC1 | 103%
COC(=O)C1CC(=O)N(c2ccc(OCc3ccccc3Cl)cc2)C1 (stereo unspecified) | 99.3%
CCCn1nnc(NC(=O)COc2ccc(CC)cc2)n1 | 98.3%
CCOC(=O)c1cnc2ccc(OCC)cc2c1N1CCN(c2ccccc2)CC1 | 83.2%
CCOC(=O)c1cc(-c2ccccc2)nc2c1c(C)nn2-c1ccccn1 | 86.2%
COc1ccc(OCc2nnc3n2N=C(c2ccccc2)C(CC(=O)O)S3)cc1 (stereo unspecified) | 94.8%
CCOc1ccc(C2=Nc3ccc(Br)cc3C(c3ccc(N4CCOCC4)cc3)=NN2)cc1 | 83.2%

Structure (SMILES) | viability
Cc1ccsc1/C=C1\SC(N2CCOCC2)=NC1=O | 89.7%
Cc1nc(S/C(=C/c2ccc(-c3ccc(Cl)cc3)o2)C(=O)O)n[nH]1 | 89.2%
CSCCC(=O)N1CCCC(CNC(=O)c2ccc(-c3ccccc3)cc2)C1 (stereo unspecified) | 85.2%
Cc1cc(C)c(C(N)=O)c(SCC(=O)c2ccc(Cl)cc2)n1 | 82.3%
CCC(=O)c1ccc(OCC(=O)OCC(=O)c2cc(C)n(C3CC3)c2C)cc1 | 97.6%
COc1ccc(N=Cc2c[nH][nH]c2=O)cc1 | 104%
COc1ccc2c(c1)CC/C(=C\C=C\c1ccccc1OC)C2=O | 85.3%
O=S(=O)(Nc1ccn(-c2ccccc2)n1)c1ccc(Br)cc1 | 96.4%
CCC(C)OC(=O)C(C)Oc1ccc(-c2ccccc2)cc1 (stereo unspecified) | 100%
O=c1ccn(-c2ccccc2)[nH]1 | 90.3%
Cc1ccc(NC(=O)CNCc2cccs2)cc1Br | 101%
O=C(c1cccc([N+](=O)[O-])c1)N1CCN(c2ccc(N3CCOCC3)nn2)CC1 | 98.9%
CCOP(=O)(OCC)/C(=C/N1CCCCC1)NC(=O)c1ccccc1 | 97.9%
Cc1ccccc1CSc1nsc(N)n1 | 93.7%
Cc1nnc(SCc2ccccc2Cl)n(N)c1=O | 93.8%
CN(CCCCCCCCCCN(C)C(=O)Oc1cccc([N+](C)(C)C)c1)C(=O)Oc1cccc([N+](C)(C)C)c1 | 99.4%
CCOC(=O)c1ccc(Nc2cc3ccccc3c(=O)[nH]2)cc1 | 85.4%
CCOC(=O)c1ccc(NC(=S)Nc2ccc3[nH]c(=O)[nH]c3c2)cc1 | 96.7%
CC(C)(C)OC(=O)NNC(=S)NC1CCCCC1 | 96.6%
CCOc1ccc(NC(=O)c2sc3nc(C)nc(N4CCOCC4)c3c2C)cc1 | 83.9%
CCOC(=O)CNC(=O)c1sc2ncnc(N3CCc4ccccc4C3)c2c1C | 85.3%
O=C(Nc1ccc(-c2noc(CCc3ccccc3)n2)cc1)c1cccnc1 | 88.7%
CCOC(=O)c1nnc(-c2ccccc2)nc1NCc1ccccc1 | 93.8%

Structure (SMILES) | viability
O=C(OCC(=O)N1CCCCC1)c1cc2ccccc2cc1O | 92.3%
COC(=O)C(CCSC)NC(=O)c1cn(-c2ccc(OC)cc2)c(=O)c2ccccc12 (stereo unspecified) | 94.8%
COC(=O)CSc1nnc([C@H](CC(C)C)NC(=O)OC(C)(C)C)o1 | 93.8%
COC(=O)C(C)Oc1ccc(Cc2ncc(C(F)(F)F)cc2Cl)cc1 (stereo unspecified) | 101%
CCCCNC(=S)Nc1ccc2cn[nH]c2c1 | 98.4%
COC(=O)[C@H](CC(C)C)NC(=O)c1cc2c(cn1)[nH]c1ccccc12 | 92.3%
CCc1nc2ccccc2c(C(=O)Nc2cc(C)ccc2C)c1C | 81.3%
O=C(Oc1ccc2ccccc2c1)c1cncc(Br)c1 | 87.4%
N=C1C(c2nc3ccccc3[nH]2)=C(O)CN1NC(=O)c1c[nH]c2ccccc12 | 99.7%
CCCCn1c(N)c(N(CC(C)C)C(=O)c2oc3c(Cl)cccc3c2C)c(=O)[nH]c1=O | 91%
Cc1ccc(CN2CC(C(=O)OCc3ccccc3Cl)CC2=O)cc1 (stereo unspecified) | 92.4%
CCOC(=O)CSc1ncnc2c1sc1nc(N3CCOCC3)c3c(c12)CCCC3 | 83.6%
COc1ccc(NC2=C(C(C)=O)C(c3ccc4c(c3)OCO4)C(C(C)=O)C(C)(O)C2)cc1 (stereo unspecified) | 94%
CCCNC(=O)NC(=O)COc1ccc2oc3ccccc3c2c1 | 94%
COc1ccc(-c2cc3n(n2)CCc2nc4ccccc4n2-3)cc1 | 81.9%
NNC(=S)Nc1ccccc1Cl | 81.6%
CCCCCOC(=O)Nc1nnc(CCCCC)s1 | 96.8%
O=C(CSc1nnnn1-c1ccc2c(c1)OCCO2)OC1CCCCC1 | 98.5%
C=CCc1c(C)nc2ccc(C(=O)OCC)cc2c1Cl | 85.8%
C/C(=N\Nc1nc2c(s1)CCCC2)c1ccccc1 | 93.5%
O=C(Nc1nc2c(s1)CCCC2)c1cc(-c2ccc3c(c2)OCO3)nc2ccccc12 | 94.1%
COC(=O)c1ccc2c(=O)[nH]c(CSc3nc(C)cs3)nc2c1 | 94.4%
C/C(=N\Nc1ccc([N+](=O)[O-])cc1)c1cccc(N)c1 | 96.7%

Structure (SMILES) | viability
O=C1c2ccccc2S(=O)(=O)c2cc(C(=O)N3CCN(c4c(Cl)cncc4Cl)CC3)ccc21 | 86.1%
O=C(/C=C/c1ccc(OCCCF)cc1)Nc1ccnc(-c2ccncc2)n1 | 89.6%
CCCCOC1CC(c2ccc(OCc3ccc(OC)cc3)c(OC)c2)N(C)O1 (stereo unspecified) | 81.5%
CO/N=C\CC(=O)Nc1ccc(Oc2ccccc2)cc1 | 63.6%
O=C1C(=O)N(c2ccccc2)c2ccccc21 | 96.8%
O=C1c2ccccc2C(=O)N1Nc1ccccc1 | 99.7%
CC(=O)c1c(N2CCCC2)[nH]c(-c2ccccc2)nc1=S | 96%
Cc1ccc(-c2cccc(NC(=O)C3C4C=CC(C4)C3C(=O)O)c2)o1 (stereo unspecified) | 88.6%
NC(=O)/C(=N\OC(=O)c1ccco1)c1nc(-c2ccc(Br)cc2)cs1 | 86.2%
CCOC(=O)C(C)Oc1ccc(NC(=O)C(Cl)(Cl)Cl)cc1 (stereo unspecified) | 92.1%
CCOC1OC(=O)C(Cl)=C1Nc1ccccc1C (stereo unspecified) | 94.2%
COc1ccc(-c2ccc(=O)n(Cc3c(F)cccc3Cl)n2)cc1 | 89.1%
O=C(c1ccccc1)C1CN(Cc2ccccc2)CCC1(O)c1ccccc1 (stereo unspecified) | 81.6%
c1ccc(Cn2nnc3c(N4CCc5ccccc5C4)ncnc32)cc1 | 80.2%
Oc1ccc(F)c2cccnc12 | 98.7%
CCCCn1cnc2cc(NCc3cccc(OC)c3O)ccc21 | 91%
COc1c(C)cc(C(=O)C2CCCN(Cc3ccccn3)C2)cc1C (stereo unspecified) | 90.1%
CCOC(=O)N1CCN(C(=O)COC(=O)C2CCN(S(=O)(=O)c3c(Cl)cccc3Cl)CC2)CC1 | 97%
COC(=O)c1cc(Sc2cccc(Cl)c2Cl)ccn1 | 83.8%
